# High-throughput results deposited in PubChem by National Center for Advancing Translational Sciences (NCATS).
# JMJD2A Tudor inh: inhibitors of human JMJD2A Tudor domain | O75164 | AlphaScreen JMJD2A-Tudor / H3K4me3 peptide binding | Potency, µM (top dose mostly 114 µM), inactives show top-dose activity change, negative = inhibition, usual class: inhibitors | 390,000 compounds, 4.4% hits | AID 504339; further: potency means the concentration at half of the fitted maximal effect; on the % scale 0 is the no-effect control and ±100 the full control effect; nearly all actives have a fitted effect of over 50% in size
# HP1b chromo inh: blocks HP1-beta chromodomain binding to methylated histone tails | AlphaScreen HP1-beta / biotin-H3K9me3 peptide binding | Potency, µM (titrated, usually from 114 µM), inactives show at the highest dose activity change, negative = inhibition, most hits filed as inhibitors | 390,000 compounds, 0.56% hits | AID 540317; further: potency means the concentration at half of the fitted maximal effect; nearly all actives have a fitted effect of over 70% in size
# Target sequence (P83916 whole entry, looked up): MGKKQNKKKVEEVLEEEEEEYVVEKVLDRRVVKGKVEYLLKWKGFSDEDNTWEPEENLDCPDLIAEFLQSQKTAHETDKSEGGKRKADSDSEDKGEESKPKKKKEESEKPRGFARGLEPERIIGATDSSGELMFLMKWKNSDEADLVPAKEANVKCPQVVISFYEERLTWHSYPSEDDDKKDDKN
#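 AlphaScreen: HP1-beta (50 nM) preformed 30 min with biotin-H3(1-18)K9me3 peptide (50 nM) in PBS pH 7.4, 0.01% Tween-20. Compound added for 30 min at RT, then streptavidin donor/nickel chelate acceptor beads (10 ug/mL) for 30 min.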
# BAZ2B block: BAZ2B (human) inhibition; 360,000 compounds, 4.4% hits; AlphaScreen BAZ2B-H3K14Ac peptide displacement; Potency, µM (titrated, usually from 114 µM), inactives show at the highest dose activity change, negative = inhibition, usual class: inhibitors; further: potency means the concentration at half of the fitted maximal effect; on the % scale 0 is the no-effect control and ±100 the full control effect; nearly all actives have a fitted effect of over 60% in size
#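 Compounds, titrated to a top concentration of 110 uM, were incubated 30 min at room temperature with preformed BAZ2B/acetyl-K14 H3 peptide complex (50 nM each). Proximity signal was measured by AlphaScreen after 20 min with beads.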
# GCN5L2 inh: GCN5L2 (KAT2A) acetyltransferase inhibition | 390,000 compounds, 0.21% hits | Potency, µM (doses to about 58.9 µM), inactives show top-dose activity change, negative = inhibition, actives largely listed as inhibitors | GCN5L2 HAT assay, ThioGlo1 CoA-SH fluorescence | Q92830; further: potency means the concentration at half of the fitted maximal effect; on the % scale 0 is the no-effect control and ±100 the full control effect
#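 Preincubate 20nM GCN5L2 with compound 15 min, RT → add 50uM ThioGlo1 + 75uM H3(1-25) + 70uM acetyl-CoA → read fluorescence 0 and 20 min. Primary qHTS; fluorescent artifacts likely.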
# PI5P4Ka inh: PI5P4K alpha (human) kinase inhibition. PI5P4Kalpha enzyme, ADP-Glo luminescence, 60 min; hits give low values. max response, %. 330,000 compounds, 1.2% hits; active means max response of -50% or lower; inconclusive means between -30% and -50%; inactive means -30% or higher; further: value at the top dose of about 77 µM; on the % scale 0 is the no-effect control and ±100 the full control effect
# Target sequence (P48426 whole entry, looked up): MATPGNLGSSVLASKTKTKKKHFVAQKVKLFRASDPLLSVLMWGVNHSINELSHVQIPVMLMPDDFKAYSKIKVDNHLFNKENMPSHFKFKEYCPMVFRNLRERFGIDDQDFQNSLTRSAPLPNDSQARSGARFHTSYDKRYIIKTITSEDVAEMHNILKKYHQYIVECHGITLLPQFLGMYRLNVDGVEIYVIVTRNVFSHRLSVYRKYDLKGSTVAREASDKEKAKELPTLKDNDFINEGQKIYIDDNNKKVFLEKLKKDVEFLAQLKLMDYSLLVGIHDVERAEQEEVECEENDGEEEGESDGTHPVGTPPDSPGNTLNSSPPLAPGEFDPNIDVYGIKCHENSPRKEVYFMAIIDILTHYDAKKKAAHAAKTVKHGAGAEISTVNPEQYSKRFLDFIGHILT
#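 Quantitative HTS of the MLSMR library against PI5P4Kalpha with substrate. ATP added last at 5 microM final; room temperature, 60 minutes. Remaining ATP depleted, ADP converted and read as luminescence.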
# PLK1 PBD inh: PLK1 (human) polo-box domain binding inhibition | P53350 | Plk1 PBD binding of FITC phosphopeptide, fluorescence polarization | Potency, µM, without a hit: max response, negative = inhibition, most hits filed as inhibitors | 360,000 compounds, 2.8% hits; further: potency means the concentration at half of the fitted maximal effect; series mostly up to about 57 µM; on the % scale 0 is the no-effect control and ±100 the full control effect; nearly all actives have a fitted effect of over 65% in size
# Starred values were filed as active, the others as inactive; ? = inconclusive; nt = not tested or not shown; [ ] = dose if it differs, or a comment. In the library only some 7% were active in any assay of this set; here they are far more common. Unless noted, the call rests on the fitted dose curve; in most records, active means well fitted curve in the direction sought with a large enough effect; inconclusive means small, poorly fitted or top-dose-only effect, or another doubt; inactive means no such curve, though single readings can be large; an effect the other way counts as inactive or inconclusive.
SMILES,JMJD2A Tudor inh,HP1b chromo inh,BAZ2B block,GCN5L2 inh,PI5P4Ka inh,PLK1 PBD inh
COc1ccccc1/C=C/C1=NC(=C\C=C/c2ccccc2)/C(=O)O1,56.2µM*,?,?,0.7%,-8.3,-13.7%
Clc1cc(Cl)c(Cl)cc1Cl,-3.4%,23.4%,7.1%,-3.0%,2.5,-15.5%
Cc1cc(C)c2oc(-c3ccc(C)c(NC(=O)/C=C/c4ccco4)c3)nc2c1,56.2µM*,?,?,-20.7%,nt,nt
O=c1oc2ccccc2c(O)c1C=NCc1ccccn1,-12.0%,43.9%,?,-5.8%,2.3,-2.5%
O=C(Cc1ccccc1)c1ccccc1C(=O)N1CCCCC1,7.5%,50.1%,-0.5%,-3.0%,-5.9,6.9%
O=C(COc1cccc2cccnc12)N/N=C/c1ccc(O)cc1,-19.6%,-14.3%,-16.9%,1.2%,0.9,?
Cc1cc(NCc2ccccn2)ccc1Br,8.91µM*,-38.2%,50.1µM*,2.0%,nt,-3.6%
COc1ccc(-n2cc(-c3ccc(OC)c(OC)c3)[nH]c2=S)cc1,3.16µM*,?,0.6%,-7.6%,-14.5,23.8µM*
S=c1[nH]nc(-c2ccccc2)n1/N=C/C=C/c1ccco1,20µM*,-18.7%,?,-25.8%,-15.4,-5.3%
COc1cccc(-c2nc(SCC(=O)N3CCc4ccccc43)c3c(=O)n(C)c(=O)n(C)c3n2)c1,-6.2%,47.5%[57 µM],34.6%,-5.0%,nt,nt
CCCc1nn(-c2ccccc2)c2c1C(c1cccs1)C(C#N)=C(N)O2 (stereo unspecified),?,-26.9%,39.8µM*,-9.5%,0.4,-11.8%
CC(=O)Nc1ccc(C(=O)N/N=C/c2cc(Br)cc(Br)c2O)cc1,56.2µM*,?,0.0%,0.9%,-10.4,?
O=C(Nc1nc2n(n1)C(c1ccccc1)C=C(c1ccccc1)N2)c1ccc(Cl)c([N+](=O)[O-])c1 (stereo unspecified),-2.3%,38.2%,-14.0%,-2.9%,nt,nt
COc1cccc(NC(=O)CN(C)C(=O)Cn2c(=O)oc3ccccc32)c1,-11.0%,16.3%,8.3%,0.5%,0.2,-15.8%
CCN(CC)c1ccc2c(-c3ccc(S(=O)(=O)O)cc3S(=O)(=O)[O-])c3ccc(=[N+](CC)CC)cc-3oc2c1,?,44.7µM*,7.94µM*,?,-51.3*,6.7µM*
CCCCCCn1cc(CN2CC(N3CCN(Cc4cccc(C)c4)CC3)CS2(=O)=O)nn1 (stereo unspecified),nt,nt,nt,nt,9.5,-7.8%
Cc1cc(-c2nc3ncccc3o2)ccc1NC(=S)NC(=O)c1ccco1,-13.3%,20.1%,-3.3%,3.5%,2.4,-9.2%
O=C1/C(=C/c2ccc([N+](=O)[O-])cc2)C=C(c2ccccc2)N1c1ccc(O)cc1,?,?,10µM*,-8.1%,nt,-3.3%
CCOC(=O)c1c(NC(=O)c2ccc(Br)o2)sc(C)c1CC,76.8%,184.0%,90.1%,-7.9%,0.3,-1.3%
Cc1cc(=O)[nH]c(NN=C2CCCCC2C)n1 (stereo unspecified),0.891µM*,-23.5%,nt,nt,-7.0,-5.4%
CCN(CC)S(=O)(=O)c1ccc(NCC2COc3ccccc3O2)c([N+](=O)[O-])c1 (stereo unspecified),?,?,?,-22.5%,-1.6,7.2%
CC(C)(C)C(=O)NCCc1csc2nc(-c3ccc(F)cc3)nn12,8.1%,26.6%[57 µM],7.4%,0.0%,nt,nt
O=C(c1coc(=O)c(Br)c1)N1CCCc2ccccc21,39.8µM*,-33.5%,22.4µM*,-17.2%,?,0.0%
CCOc1cccc2c1Oc1nc(-c3ccccc3)nc(SCC(=O)Nc3ccc(F)cc3)c1C2,-9.6%,24.5%,-5.1%,1.0%,nt,nt
COc1cc(/C=C2\Oc3cc(O)ccc3C2=O)ccc1O,4.8%,47.8%,-0.9%,?,-60.6*,11.3%
SMILES,JMJD2A Tudor inh,HP1b chromo inh,BAZ2B block,GCN5L2 inh,PI5P4Ka inh,PLK1 PBD inh
O=C(CCCN1C(=O)C(=Cc2ccc3c(c2)OCO3)SC1=S)Nc1ccc(C(=O)O)c(O)c1,nt,nt,nt,nt,-23.0,-11.6%
Nc1nc(=S)c2ncn([C@@H]3O[C@H](CO)[C@@H](O)[C@H]3O)c2[nH]1,5.01µM*,?,?,-13.5%,-77.0*,21.2µM*
CCN(C(=O)Cn1c(=O)oc2ccccc21)c1cccc(C)c1,?,9.4%,-24.6%,1.8%,-8.8,26.7µM*
CCC(C)N1C(=O)N(C)C2NC(=O)NC21 (stereo unspecified),-12.7%,5.9%,-3.4%,0.3%,-17.0,26.7µM*
COc1ccc(OCC(=O)N/N=C/c2cccn2-c2cccc(C(=O)O)c2)cc1,44.7µM*,?,79.4µM*,-7.9%,-20.3,-19.3%
COc1ccc(-c2ccc3nnc(SCC(N)=O)n3n2)cc1,-5.9%,32.0%,-0.6%,-2.6%,1.2,-6.0%
CCOC(=O)c1ccc(NC(=O)c2nc(S(=O)(=O)Cc3ccccc3)ncc2Cl)cc1,-16.0%,-11.3%[57 µM],-29.5%,-6.3%,-14.7,11.9µM*
COCCCNC(=O)c1sc2nc(C)c(C(=O)Nc3ccc(C)cc3C)c(-c3ccc(Cl)cc3)c2c1N,-11.9%,73.8%,16.4%,-21.1%,nt,nt
COc1ccccc1NC(=O)CCc1nc2ccccc2s1,20µM*,1.2%,-12.3%,-7.2%,-8.4,21.2µM*
CCOC(=O)c1oc2ccccc2c1CN1CCN(c2ccccc2)CC1,79.4µM*,-16.5%,56.2µM*,-17.9%,7.0,1.7%
COc1ccc(N2CCN(C(=S)Nc3cc(C)ccc3C)CC2)cc1,-2.9%,7.2%,-0.8%,2.2%,nt,2.1%
COc1cccc(/C=N/NC(=O)C(=O)N/N=C/c2cccc(OC)c2OC)c1OC,-17.8%,20.2%,1.5%,0.1%,-8.8,-10.5%
O=C(NN1C(=O)/C(=C/c2ccc(O)c([N+](=O)[O-])c2)SC1=S)c1ccccc1Cl,?,?,35.5µM*,-11.8%,-79.1*,-24.8%
COc1cc(OC)c(NC(=O)c2cc(C(C)=O)n3ccccc23)cc1Cl,-21.4%,8.8%,-3.0%,-25.8%,nt,nt
C[C@H](NC(=O)OC(C)(C)C)c1nnc(SCC(=O)c2ccc(Cl)cc2)o1,-10.7%,25.7%,-4.8%,-4.8%,0.1,-16.2%
CC(=O)N1CCC(=NNc2ncc(C(F)(F)F)cc2Cl)CC1,-21.9%[57.1 µM],33.4%,35.5µM*,-6.4%,2.8,-12.8%
Cc1cc(NC(=O)CSc2nnnn2Cc2ccccc2)no1,-11.5%[11.4 µM],-8.4%,-5.9%,2.1%,0.7,21.2µM*
CCNC(=O)NC(=O)CSc1ccc2ccccc2c1,?,?,-0.4%,-2.7%,-5.7,26.7µM*
CCN(CC(=O)NCc1ccc(F)cc1)C(=O)/C=C/c1cccs1,-30.1%,8.7%,-4.3%,0.6%,-18.2,26.7µM*
